The source of these data is PubChem BioAssay AID463173 (ICCB-Longwood Screening Facility, Harvard Medical School, 2010).

The structures appear in SMILES notation. The campaign covered roughly 52,000 compounds. About 4,300 (8.3%) were called active. Many of the other results were omitted from the sample, so actives are more common in it than they were. Values without a mark were called inactive. No stated cut-off is given here; in the data, active means survival mostly below about 52% (no sharp cut-off); inactive means mostly above about 56%.

This experiment relates to DeltatarO mutant. The experiment can be described thus: S. aureus survival, RN4220 and DeltatarO strains – OD600, teichoic acid synthesis inhibitors, primary screen (AID 463173). As to conditions: S. aureus RN4220 wild type/DeltatarO growth, OD600, 18 h, hits give low values, screened at 18.75 µg/mL (by protocol).
As for `CCOC(=O)c1cnc2c(C)cc(C)cc2c1NCCc1ccc(OC)c(OC)c1`, the survival was 66%.
`CCOC(=O)CSc1nc2ccccc2c(=O)n1-c1cccc(C)c1`: the survival was 31% (active).
Consider `N#Cc1cnc(SCc2ccccc2)nc1N`, for which the survival is 39% (active).
For `CCOC(=O)c1c(NC(=O)c2cc(CC(C)C)on2)sc(C(C)=O)c1C` the value was 54% (active).
With `COc1ccc(-c2c(C)nn3c(C(F)(F)F)cc(-c4ccccc4)nc23)cc1`, the survival is 62%.
Consider `Cc1cc(-c2ccc(C)c(S(=O)(=O)NCCc3ccccc3)c2)on1`, for which the survival was 80%.
`CCOc1ccc(NC(=O)CSC2=Nc3ccccc3C3=NC(CC(=O)NCc4ccco4)C(=O)N23)cc1` (stereo unspecified): the survival is 69%.
Take `CC1CCc2nc3ncn(Cc4ccccc4C#N)c(=O)c3cc2C1` (stereo unspecified): the survival was 81%.
On to `Cc1ccc(-n2c(SCCC(C)C)nc3sc4c(c3c2=O)CC(C)(C)OC4)cc1`, for which the survival is 49%.
As to `COc1ccc(NC(=O)c2ccc(CN3C(=O)CCn4nc(C)cc43)cc2)c(OC)c1`, the survival was 99%.
Under `Cc1cc(C)c(NC(=O)C2CCN(c3nc4ccccc4[nH]3)CC2)c(C)c1` stands 102%; under `Cc1cc(C(=O)Nc2ccccc2C(=O)O)c(C)o1`, 66%; under `COc1cc(C(=O)Nc2ccccc2-c2nc(-c3ccc(C)cc3)no2)cc(OC)c1OC`, 53%.
As for `CCOc1ccccc1Nc1nc(-c2cccc(Cl)c2)c2c(n1)-c1ccccc1OC2`, the survival was 61%.
Take `O=C(CCc1ccccc1)NN1C(=O)c2ccccc2C1=O`: the survival was 61%.
Turning to `CCCS(=O)(=O)Nc1cccc(-c2cn3ccsc3n2)c1`, the survival is 134%.
For `CCc1cc(C(=O)OC)c(NC(=O)CC2SC(=NC)N(C)C2=O)s1` (stereo unspecified) the value was 106%.
For `N#CC1=C(N)OC2=C(C(=O)CCC2)C12C(=O)Nc1ccc(F)cc12` (stereo unspecified) the value was 93%; for `Cc1ccc(N(C)C(=O)Cn2nc(Cc3ccncc3)c3ccccc3c2=O)cc1C`, 84%; for `Cc1cccc2sc(N(Cc3cccnc3)C(=O)CCS(=O)(=O)c3ccccc3)nc12`, 89%.
Regarding `COc1ccccc1NC(=O)CN1C(=O)C(c2ccc(F)cc2)=NC12CCCCC2`, the survival is 72%.
For `COc1ccc(OC)c(NC(=O)CCn2cnnn2)c1`, the survival was 80%.
Take `COc1cccc(NC(=O)/C(C#N)=C\c2cn(Cc3ccc(Cl)cc3)c3ccccc23)c1`: the survival is 77%.
Under `CC(C)(C)OC(=O)N1CCC(c2c(C(=O)NCCN3CCOCC3)cnn2-c2ccc(F)cc2)CC1` stands 73%; under `CCOC(=O)c1c(NC(=O)c2cc(=O)c3cc(C)cc(C)c3o2)sc(C)c1C`, 48% (active).
Turning to `Cc1ccc(NC(=O)N2CCN(c3ccc(Cl)c(Cl)c3)CC2)cc1`, the survival is 102%.
Under `Cc1ccccc1-c1nnc(SCC(=O)N(C)c2ccccc2)o1` stands 79%; under `Cc1cc(C)cc(OCC(=O)N(Cc2ccco2)Cc2ccccc2Cl)c1`, 73%.
For `Cc1cc(OC(C)C(=O)Nc2cccc(-c3nc4ccccc4o3)c2)cc(C)c1Cl` (stereo unspecified) the value was 46% (active).
Under `Cc1ccc2c(c1)sc1nc(=O)n(-c3ccc(Cl)c(Cl)c3)c(=O)n12` stands -6% (active); under `O=C(COc1ccccc1[N+](=O)[O-])Nc1cccc(-c2nc3ccccc3s2)c1`, 65%; under `Cc1cccc(-c2nc(CCNC(=O)c3ccco3)cs2)c1`, -5% (active).
Take `O=S(=O)(Nc1cccc(-c2ccc(N3CCCCCC3)nn2)c1)c1ccccc1`: the survival is 6% (active).
For `COc1ccc(N2CC(NC(=O)C(c3ccccc3)c3ccccc3)CC2=O)cc1OC` (stereo unspecified), the survival is 90%.
For `O=C(CSc1nc(-c2cccs2)nc2cc(=O)[nH]n12)Nc1ccccc1Cl`, the survival was 76%.
For `Cc1cccc(C(=O)NCc2nc3ccccc3n2Cc2ccccc2Cl)c1`, the survival was 106%.
For `CCc1cccc(NC(=O)CSc2nnc(-c3cc4occc4n3C)n2-c2ccccc2C)c1`, the survival is 89%.
For `Cc1ccc(Cn2c(SCC(=O)C(C)(C)C)nc3ccsc3c2=O)cc1` the value was 77%.
For `CCc1nnc2c(Nc3ccccc3Br)nc3ccccc3n12`, the survival was 93%.
On to `Cc1ccc(NCc2nc3ccccc3n2CCOc2ccccc2C)cc1`, for which the survival was 3% (active).
In the case of `Cc1ccc(NC(=O)CCNS(=O)(=O)c2ccc(Br)s2)cc1`, the survival is 50% (active).
For the compound `COc1ccc(-c2cc(C(F)(F)F)nc(S(C)(=O)=O)n2)cc1`, the survival was 83%.
For `COc1ccc(-c2csc(C)n2)cc1` the value was 75%.
In the case of `CCOc1ccc(CNC(=O)c2ccccc2NC(=O)c2nsc3ccccc23)cc1`, the survival was -5% (active).
For `CCOCCCNC(=O)C(c1ccc(OC)cc1)N(Cc1ccc2c(c1)OCO2)C(=O)c1ccccc1O` (stereo unspecified) the value was 62%; for `COc1cccc(NC(=O)CSc2c3c(nc4ccccc24)CCCC3)c1`, 43% (active); for `CCOC(=O)c1cnc2c(ccc3ccccc32)c1Nc1ccc(C(C)=O)cc1`, 1% (active).
For `CCCn1c(=O)n(-c2ccccc2Cl)c(=O)c2sc3ccccc3c21` the value was 95%.
In the case of `CCc1ccccc1NC(=O)CCCN1C(=O)CCn2nc(-c3cn(C)c4ccccc34)cc21`, the survival was 130%.
For `CC1=C(C(=O)Nc2ccccc2)C(c2ccccc2Cl)n2ncc(C(=O)Nc3cccc(C)c3)c2N1` (stereo unspecified), the survival is 88%.
Turning to `COC(=O)c1ccc(NC(=O)c2c(-c3ccccc3)c(-c3ccccc3)nn(C)c2=O)cc1`, the survival was 58%.
Regarding `CCOCCCNC(=O)c1cc2c(=O)[nH]c3ccccc3c2n1C`, the survival is 116%.
Consider `COc1ccc(C)cc1-n1cnc2cc(C(=O)NC3CCCC3)ccc21`, for which the survival was 119%.
Take `Cc1ccc(CCNC(=O)c2ccc3c(=O)n(-c4ccccc4)c(=O)[nH]c3c2)cc1`: the survival was 86%.
Consider `CCOC(=O)c1ccc(NC(=O)CSc2nc3ccccc3c(=O)n2CCC(=O)NC2CCCCC2)cc1`, for which the survival was 91%.
Under `CCOC(=O)c1ccc(NC(=O)C(C)N(c2ccc(OCC)cc2)S(C)(=O)=O)cc1` (stereo unspecified) stands 62%.
